These results are taken from PubChem BioAssay (Tox21).

Experiment [1] in a line: qHTS assay for small molecules that induce genotoxicity in human embryonic kidney cells expressing luciferase-tagged ATAD5 (AID 651632). Also: nearly all actives have a fitted effect of over 15% in size. Put shortly:
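Luminescence read-out: after 16 hr compound exposure at 37C, ATAD5-luciferase HEK293T cells received Amplite, 30 min RT, then CCD imaging. A rise in signal marks genotoxic stress.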

Experiment [2] in a line: qHTS assay for small molecules that induce genotoxicity in human embryonic kidney cells expressing luciferase-tagged ATAD5 - cell viability (AID 651634; calls by dose curve; also: nearly all actives have a fitted effect of over 25% in size). In short, it runs like this: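 HEK293T ATAD5-luc cells, 2,000/well; compound 15.5 hr, 37C/5% CO2; CellTiter-Fluor 30 min, 37C; fluorescence read.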
Background: In qHTS, concentration-response curves come from the screen itself.

A short description of experiment [3]: qHTS assay for small molecule disruptors of the mitochondrial membrane potential - cell viability (AID 720634; calls by dose curve;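 also: human HepG2 liver cancer cells; series mostly up to about 83 µM; nearly all actives have a fitted effect of over 20% in size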). Put shortly: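 Luminescence from CellTiter-Glo (ATP content) gave viability in HepG2 cells, read in the same wells as the MMP dye assay after 1 hr compound exposure at 37 C.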
Experiment [4] can be described thus: qHTS assay to test for compound auto fluorescence at 590 nm (red) in HepG2 cells (AID 720674). In short, it runs like this: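 Seeding: 2,000 HepG2 cells/well, MEM/10% FBS, overnight 37 C. Dosing: compound vs DMSO. Incubation: 1 hr, 37 C, 5% CO2. Read: fluorescence 540 ex/590 em, Rose Bengal sodium as red reference.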
Experiment [5] in a line: qHTS assay to test for compound auto fluorescence at 535 nm (green) in HepG2 cells (AID 720675).
Experiment [6] in a line: qHTS assay to test for compound auto fluorescence at 460 nm (blue) in HEK293 cells (AID 720678). In short, it runs like this:
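Triamterene serves as the blue fluorophore standard. Compound signal at 405/460 nm is read in HEK293 wells (2,000 cells, 10% dialyzed FBS) after overnight treatment at 37C.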

A short description of experiment [7]: qHTS assay to test for compound auto fluorescence at 590 nm (red) in HEK293 cells (AID 720679). Put shortly: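 We plated HEK293 cells in 10% dialyzed FBS medium, let them adhere for 4-5 hr, then added 23 nL compound. Overnight at 37C and 5% CO2 preceded fluorescence measurement at 540/590nm.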
A short description of experiment [8]: qHTS assay to test for compound auto fluorescence at 535 nm (green) in HEK293 cells (AID 720680).
A short description of experiment [9]: qHTS assay to test for compound auto fluorescence at 460 nm (blue) in HEK293 cell free culture (AID 720681). Put shortly:
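Compounds were added to cell-free DMEM with 10% FBS and fluorescence read directly. The blue channel used 405 nm excitation and 460 nm emission, with triamterene as the reference fluorophore.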

A short description of experiment [10]: qHTS assay to test for compound auto fluorescence at 535 nm (green) in HEK293 cell free culture (AID 720682). Put shortly: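 Each library compound, or DMSO control, is added by pintool to medium alone, comprising DMEM and 10% FBS. Emission at 535 nm following 485 nm excitation is quantified against fluorescein.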
Experiment [11] can be described thus: qHTS assay to test for compound auto fluorescence at 590 nm (red) in HEK293 cell free culture (AID 720683). In short, it runs like this: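 Cell-free wells of DMEM with 10% FBS received compound, and intrinsic fluorescence was read at excitation/emission 540/590 nm. Values expressed as equivalence to Rose Bengal sodium.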
Experiment [12] can be described thus: qHTS assay to test for compound auto fluorescence at 590 nm (red) in HepG2 cell free culture (AID 720684). In short, it runs like this:
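Auto fluorescence equivalency versus Rose Bengal sodium, red channel Ex/Em 540/590 nm; compounds in cell-free MEM/10% FBS; DMSO vehicle control.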

Experiment [13] in a line: qHTS assay to test for compound auto fluorescence at 460 nm (blue) in HepG2 cell free culture (AID 720685). Put shortly: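 Cell-free plates of MEM plus 10% FBS received 23 nL compound or DMSO vehicle; blue-channel (405/460 nm) intensity scored against triamterene as reference fluorophore.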
Experiment [14] is described as follows: qHTS assay to test for compound auto fluorescence at 535 nm (green) in HepG2 cell free culture (AID 720686).
Experiment [15] is described as follows: qHTS assay to test for compound auto fluorescence at 460 nm (blue) in HepG2 cells (AID 720687). Put shortly: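 HepG2 cells in MEM with 10% FBS, attached overnight at 37 C, were exposed to compound or DMSO for 1 hr at 37 C, 5% CO2. Blue fluorescence was read at 405/460 nm, with triamterene as reference fluorophore.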
The target of experiment [16] is Glucocorticoid receptor (Homo sapiens) (UniProt P04150). Nature of the experiment: qHTS assay to identify small molecule agonists of the glucocorticoid receptor (GR) signaling pathway (AID 720691; active = well fitted activation curve with a large enough effect in the signal ratio in the repeat runs, not every such curve was filed as active; the % refers to the signal ratio). In short, it runs like this:
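HeLa GR-bla reporter line; cells pre-incubated 4 h, compound in DMSO 18 h at 37 C; LiveBLAzer B/G FRET substrate 2 h RT; fluorescence intensity read-out.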

The target is the same in experiment [17]. Nature of the experiment: qHTS assay to identify small molecule antagonists of the glucocorticoid receptor (GR) signaling pathway (AID 720692; active = well fitted inhibition curve with a large enough effect in the signal ratio in the repeat runs, not every such curve was filed as active; the % refers to the signal ratio). Put shortly:
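Read-out: beta-lactamase FRET substrate fluorescence, 2 h at room temperature, in HeLa cells stably carrying a GRE-driven bla reporter. Compounds were co-incubated with 5 nM dexamethasone agonist (final) for 18 h at 37 C.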

A short description of experiment [18]: qHTS assay to identify small molecule antagonists of the glucocorticoid receptor (GR) signaling pathway - cell viability counter screen (AID 720693). Also: nearly all actives have a fitted effect of over 55% in size.
The nature of experiment [19]: qHTS assay for identifying genotoxic compounds that show differential cytotoxicity against isogenic chicken DT40 cell lines with known DNA damage response pathways - Rev3 mutant cell line (AID 743014). Also: potency is read from the fitted curve at half-maximal effect; nearly all actives have a fitted effect of over 55% in size.
A short description of experiment [20]: qHTS assay for identifying genotoxic compounds that show differential cytotoxicity against isogenic chicken DT40 cell lines with known DNA damage response pathways - Rad54/Ku70 mutant cell line (AID 743015). Also: potency is read from the fitted curve at half-maximal effect; nearly all actives have a fitted effect of over 60% in size.
Experiment [21] concerns the target Androgen receptor (Homo sapiens) (UniProt P10275). Nature of the experiment: qHTS assay to identify small molecule antagonists of the androgen receptor (AR) signaling pathway (AID 743035; active = well fitted inhibition curve with a large enough effect in the signal ratio in the repeat runs, not every such curve was filed as active; the % refers to the signal ratio). In short, it runs like this:
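AR-bla HEK293 reporter cells; 4 h settle at 37C/5% CO2; compound + R1881 agonist, 16 h at 37C; LiveBLAzer B/G FRET substrate 2 h RT; fluorescence intensity read. qHTS format.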

For experiment [22] the target is unchanged. Nature of the experiment: qHTS assay to identify small molecule agonists of the androgen receptor (AR) signaling pathway using the MDA cell line (AID 743040; also: nearly all actives have a fitted effect of over 20% in size). Put shortly:
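Testing was done with the MDA-kb2 AR-luc line, a human breast carcinoma stably transfected with MMTV-luciferase containing AR and GR response elements. Cells were exposed 16 h at 37C before ONE-Glo luminescence detection.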

The nature of experiment [23]: qHTS assay to identify small molecule antagonists of the thyroid receptor (TR) signaling pathway - cell viability counter screen (AID 743064). Also: potency is read from the fitted curve at half-maximal effect; nearly all actives have a fitted effect of over 50% in size. In short, it runs like this: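 CellTiter-Fluor readout, 30 min at 37 °C/5% CO2, following 23.5 h incubation of GH3.TRE-Luc cells with test compound and 1 nM T3 (final).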
A short description of experiment [24]: qHTS assay to identify small molecule antagonists of the thyroid receptor (TR) signaling pathway (AID 743065). Also: potency is read from the fitted curve at half-maximal effect; nearly all actives have a fitted effect of over 55% in size. Put shortly:
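GH3.TRE-Luc rat pituitary cells (two TREs driving luciferase) were dosed with compound, then stimulated with 1 nM T3 (final) for 23.5 h at 37 C. ONE-Glo luminescence was the read-out, with CellTiter-Fluor fluorescence as the cytotoxicity counter-screen.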

A short description of experiment [25]: qHTS assay to identify small molecule antagonists of the estrogen receptor alpha (ER-alpha) signaling pathway - cell viability counter screen (AID 743074; calls by dose curve;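 also: HEK293 cells carrying ER-alpha-UAS-bla reporter stimulated with 17beta-estradiol; nearly all actives have a fitted effect of over 45% in size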).
Experiment [26] is described as follows: qHTS assay to identify small molecule antagonists of the estrogen receptor alpha (ER-alpha) signaling pathway using the BG1 cell line - cell viability counter screen (AID 743081).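 Also: compound given together with 17beta-estradiol as the ER stimulus; series mostly up to about 70 µM; nearly all actives have a fitted effect of over 45% in size.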
Experiment [27] in a line: qHTS assay to identify aromatase inhibitors - cell viability counter screen (AID 743084).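 Also: cells stimulated with testosterone during compound exposure; nearly all actives have a fitted effect of over 55% in size.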
Experiment [28] addresses Aryl hydrocarbon receptor (Homo sapiens) (UniProt P35869). Nature of the experiment: qHTS assay to identify small molecule that activate the aryl hydrocarbon receptor (AhR) signaling pathway (AID 743085). Also: potency is read from the fitted curve at half-maximal effect; nearly all actives have a fitted effect of over 15% in size. In short, it runs like this:
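Stably transfected human liver carcinoma cells (HG2L7.5c1; 20 DRE-firefly luciferase) were incubated 5 h, dosed, and kept 24 h at 37C. Agonism was scored from increased luciferase luminescence.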

Experiment [29] can be described thus: qHTS assay to identify small molecule that activate the aryl hydrocarbon receptor (AhR) signaling pathway - cell viability counter screen (AID 743086).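 Also: HepG2 liver cells carrying the AhR DRE luciferase reporter; series mostly up to about 70 µM; nearly all actives have a fitted effect of over 45% in size.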 Put shortly: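 HepG2-AhR-luc (HG2L7.5c1) cells, 4000/well, treated 24 h at 37 C with compound; viability measured as CellTiter-Fluor fluorescence after 30 min in the same wells as the luciferase read.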
The target of experiment [30] is Peroxisome proliferator-activated receptor gamma (Homo sapiens) (UniProt P37231). Nature of the experiment: qHTS assay to identify small molecule agonists of the peroxisome proliferator-activated receptor gamma (PPARg) signaling pathway (AID 743094; active = well fitted activation curve with a large enough effect in the signal ratio in the repeat runs, not every such curve was filed as active; the % refers to the signal ratio). Put shortly: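 HEK293H PPARg-bla cells, 5 h settle at 37C/5% CO2; compound (DMSO) 17 h, 37C; B/G FRET substrate 1 h RT; fluorescence intensity read-out. qHTS format.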
Peroxisome proliferator-activated receptor gamma (Homo sapiens), sequence (P37231 whole entry, looked up): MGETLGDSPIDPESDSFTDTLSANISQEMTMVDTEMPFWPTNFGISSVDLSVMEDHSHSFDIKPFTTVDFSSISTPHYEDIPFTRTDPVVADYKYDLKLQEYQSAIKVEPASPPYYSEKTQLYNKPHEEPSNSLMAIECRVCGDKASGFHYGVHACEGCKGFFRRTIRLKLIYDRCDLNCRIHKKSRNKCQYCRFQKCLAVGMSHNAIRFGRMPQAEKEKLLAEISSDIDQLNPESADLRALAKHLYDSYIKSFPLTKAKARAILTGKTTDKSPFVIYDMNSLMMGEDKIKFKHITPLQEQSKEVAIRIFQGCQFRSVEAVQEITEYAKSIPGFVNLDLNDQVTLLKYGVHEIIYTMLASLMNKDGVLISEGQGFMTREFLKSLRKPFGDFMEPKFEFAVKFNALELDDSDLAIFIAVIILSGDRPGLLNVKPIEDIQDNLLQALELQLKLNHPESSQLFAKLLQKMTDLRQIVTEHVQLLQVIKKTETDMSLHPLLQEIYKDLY

Experiment [31] in a line: qHTS assay to identify small molecule antagonists of the estrogen related receptor (ERR) signaling pathway - cell viability counter screen (AID 1224818). Also: series mostly up to about 46 µM. Put shortly: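 Fluorescence from CellTiter-Fluor, read 30 min after reagent addition at 37 C, measured viability of ERR cells exposed to compounds for 17.5 h. Cells had settled 6 h before dosing.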
The nature of experiment [32]: qHTS assay to identify small molecule agonists of the estrogen related receptor (ERR) signaling pathway (AID 1224820). In short, it runs like this:
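After 6 h plating (2,000 cells/well) and 18 h compound treatment at 37 C, ERR cells were lysed with One-Glo and luminescence read after 30 min at room temperature.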

In experiment [33] the test system is estrogen-related receptor alpha (ERRalpha) with PGC-1alpha coactivator, human. Nature of the experiment: qHTS assay to identify small molecule antagonists of the estrogen related receptor signaling pathway with the pleiotropic PPARgamma coactivator (PGC) (AID 1224821; calls by dose curve; also: nearly all actives have a fitted effect of over 50% in size; also: potency is read from the fitted curve at half-maximal effect). Put shortly: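 Luminescence from One-Glo luciferase reagent (30 min, room temperature) measured after 18 h compound treatment at 37 °C. Cells carry the PGC/ERR reporter and were seeded 6 h prior to dosing.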

Experiment [34] has as its target Nuclear receptor subfamily 1 group I member 2 (Homo sapiens) (UniProt O75469). Nature of the experiment: CYP3A4 induction through human pregnane X receptor (PXR) by small molecules, qHTS assay (AID 1346984). Also: potency is read from the fitted curve at half-maximal effect; nearly all actives have a fitted effect of over 40% in size. In short, it runs like this: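 HepG2-derived DPX-2 line carrying PXR plus a CYP3A4-promoter luciferase reporter; cells plated 5 hr, compound-exposed 24 hr at 37C. CYP3A4 activity probed with 3uM (final) Luciferin-IPA for 3hr, then luciferase read after One-Glo.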

Experiment [35] shares this target. Nature of the experiment: Human pregnane X receptor (PXR) activation by small molecules, qHTS assay (AID 1346985). Also: nearly all actives have a fitted effect of over 40% in size. In short, it runs like this:
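DPX-2 cells (HepG2 co-transfected with a PXR response element and a CYP3A4-promoter luciferase construct) were seeded at 2,000 per well, rested 5 hr at 37C, then exposed to DMSO-dissolved compounds for 24 hr. Activation was read as luciferase luminescence.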

A short description of experiment [36]: qHTS assay to identify small molecule antagonists of the estrogen related receptor (ERR) signaling pathway (AID 1224819; also: nearly all actives have a fitted effect of over 50% in size; also: potency is read from the fitted curve at half-maximal effect). In short, it runs like this: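 Luminescence readout (One-Glo, 30 min, RT) of ERR cell line after 18 h compound exposure at 37 C; cells seeded 2,000/well, pre-incubated 6 h, compounds pinned from DMSO stocks.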
Experiment [37] in a line: qHTS assay to identify small molecule antagonists of the estrogen related receptor signaling pathway with the pleiotropic PPARgamma coactivator (PGC) cell viability counter screen (AID 1224822; also: series mostly up to about 46 µM). Put shortly: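 Fluorescence read-out of CellTiter-Fluor after 30 min at 37 C; PGC/ERR cells, 2,000 per well, had been exposed to DMSO-dissolved compounds for 17.5 h following a 6 h pre-incubation.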

Experiment [38] is described as follows: qHTS assay to identify small molecule agonists of the estrogen related receptor signaling pathway with the pleiotropic PPARgamma coactivator (PGC) (AID 1224823). In short, it runs like this: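 Luminescence from One-Glo reagent (30 min, room temperature) was read after 18 h compound treatment at 37 C of PGC/ERR cells plated 6 h beforehand; compounds delivered in DMSO by pin tool.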

Molecules are shown by their SMILES. Inconclusive results are not listed. Calls of active or inactive are those of the source. Unless noted, calls follow the shape of the dose curve; as a rule, active = well fitted curve in the direction sought with a large enough effect in the repeat runs; inconclusive = weak or mixed curves; inactive = no such curve, though single readings can be large; an effect the other way counts as inactive or inconclusive.

Glucocorticoid receptor (Homo sapiens), sequence (P04150 whole entry, looked up): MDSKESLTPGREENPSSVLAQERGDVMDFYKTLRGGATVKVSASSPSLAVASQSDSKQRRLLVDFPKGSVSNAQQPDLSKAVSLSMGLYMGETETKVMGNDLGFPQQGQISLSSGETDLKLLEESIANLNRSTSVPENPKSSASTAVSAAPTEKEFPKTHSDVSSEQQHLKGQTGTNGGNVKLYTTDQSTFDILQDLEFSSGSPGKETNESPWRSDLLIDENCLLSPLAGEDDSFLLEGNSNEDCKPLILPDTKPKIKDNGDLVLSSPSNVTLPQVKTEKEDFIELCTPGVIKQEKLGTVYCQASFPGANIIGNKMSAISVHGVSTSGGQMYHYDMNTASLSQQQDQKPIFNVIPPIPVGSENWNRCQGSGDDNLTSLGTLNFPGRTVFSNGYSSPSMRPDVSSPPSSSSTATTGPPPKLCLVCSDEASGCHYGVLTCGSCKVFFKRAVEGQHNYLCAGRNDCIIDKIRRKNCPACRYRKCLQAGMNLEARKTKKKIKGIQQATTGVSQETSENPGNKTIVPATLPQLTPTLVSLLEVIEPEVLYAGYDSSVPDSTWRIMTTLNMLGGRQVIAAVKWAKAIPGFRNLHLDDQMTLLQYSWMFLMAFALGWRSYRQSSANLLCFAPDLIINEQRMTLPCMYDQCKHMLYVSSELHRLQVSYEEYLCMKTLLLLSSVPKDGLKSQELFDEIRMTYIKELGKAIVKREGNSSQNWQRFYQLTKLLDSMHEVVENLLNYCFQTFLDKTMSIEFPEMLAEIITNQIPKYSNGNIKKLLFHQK
Androgen receptor (Homo sapiens), sequence (P10275 whole entry, looked up): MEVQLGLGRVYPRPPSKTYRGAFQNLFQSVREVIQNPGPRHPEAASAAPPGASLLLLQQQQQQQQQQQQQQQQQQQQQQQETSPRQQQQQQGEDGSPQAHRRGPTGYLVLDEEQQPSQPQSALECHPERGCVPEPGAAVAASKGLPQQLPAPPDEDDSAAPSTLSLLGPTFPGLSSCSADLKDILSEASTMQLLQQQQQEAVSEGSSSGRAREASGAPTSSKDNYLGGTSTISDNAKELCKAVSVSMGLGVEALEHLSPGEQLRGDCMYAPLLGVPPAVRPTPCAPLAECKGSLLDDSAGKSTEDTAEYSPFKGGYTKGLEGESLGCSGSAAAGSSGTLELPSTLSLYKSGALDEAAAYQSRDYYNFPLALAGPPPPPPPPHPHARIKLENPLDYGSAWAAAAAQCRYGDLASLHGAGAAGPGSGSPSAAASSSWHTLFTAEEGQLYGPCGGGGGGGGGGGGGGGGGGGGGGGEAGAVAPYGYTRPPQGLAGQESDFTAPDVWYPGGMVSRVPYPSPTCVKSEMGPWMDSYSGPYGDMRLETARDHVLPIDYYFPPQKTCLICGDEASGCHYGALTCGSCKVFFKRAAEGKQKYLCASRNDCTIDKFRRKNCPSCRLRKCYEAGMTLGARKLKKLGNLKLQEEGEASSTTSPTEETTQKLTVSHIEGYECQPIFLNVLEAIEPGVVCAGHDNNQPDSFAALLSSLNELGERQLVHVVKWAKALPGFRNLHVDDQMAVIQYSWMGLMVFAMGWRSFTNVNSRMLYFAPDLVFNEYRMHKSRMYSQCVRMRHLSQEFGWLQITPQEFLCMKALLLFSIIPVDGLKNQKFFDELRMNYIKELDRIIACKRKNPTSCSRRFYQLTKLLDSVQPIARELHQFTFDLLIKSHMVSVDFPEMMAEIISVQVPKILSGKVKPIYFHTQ
Aryl hydrocarbon receptor (Homo sapiens), sequence (P35869 whole entry, looked up): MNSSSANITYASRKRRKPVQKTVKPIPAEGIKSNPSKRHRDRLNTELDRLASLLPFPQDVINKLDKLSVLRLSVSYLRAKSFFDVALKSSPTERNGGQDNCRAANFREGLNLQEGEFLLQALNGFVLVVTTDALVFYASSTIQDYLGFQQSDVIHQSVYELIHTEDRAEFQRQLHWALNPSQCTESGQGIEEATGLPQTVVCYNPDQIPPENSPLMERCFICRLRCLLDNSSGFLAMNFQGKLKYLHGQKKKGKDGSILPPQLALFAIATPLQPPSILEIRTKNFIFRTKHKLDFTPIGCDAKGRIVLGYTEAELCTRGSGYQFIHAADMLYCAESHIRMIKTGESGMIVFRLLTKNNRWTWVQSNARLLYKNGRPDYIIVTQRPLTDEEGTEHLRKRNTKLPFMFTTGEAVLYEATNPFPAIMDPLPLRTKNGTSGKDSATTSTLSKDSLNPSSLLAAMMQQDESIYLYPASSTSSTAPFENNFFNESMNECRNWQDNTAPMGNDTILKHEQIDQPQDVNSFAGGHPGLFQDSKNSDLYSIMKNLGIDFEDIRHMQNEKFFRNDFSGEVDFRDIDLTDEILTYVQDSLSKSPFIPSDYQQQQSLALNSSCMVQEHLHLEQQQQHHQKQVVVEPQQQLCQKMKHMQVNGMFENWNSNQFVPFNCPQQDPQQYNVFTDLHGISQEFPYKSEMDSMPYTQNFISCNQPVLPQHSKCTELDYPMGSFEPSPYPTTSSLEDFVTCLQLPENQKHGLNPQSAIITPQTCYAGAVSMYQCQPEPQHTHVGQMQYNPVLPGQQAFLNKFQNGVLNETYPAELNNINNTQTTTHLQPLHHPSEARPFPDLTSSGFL

For `CN[C@@H]1C[C@@H](c2ccc(Cl)c(Cl)c2)c2ccccc21`, the Potency result in [1], in experiment [2], in experiment [3], in [5], in experiment [6] and in experiment [8] was “inactive” in each case. Besides, the Potency entry in experiment [9], in experiment [10], in experiment [13], in experiment [14], in experiment [15] and in experiment [16] was “inactive” each time. For the same compound, the Potency result in experiment [17], in [18], in [21], in [22], in experiment [25] and in experiment [26] was “inactive” each time. Moreover, the Potency result in [27], in [29], in [30], in experiment [31], in [32] and in [33] was “inactive” throughout. Moreover, in experiment [35], the Potency result is “inactive”. The compound was classed as inactive in experiment [4], in [7], in [11] and in experiment [12]. Moreover, the Potency in [19] was 11.9 µM (active); in [20], 11.9 µM (active); in experiment [23], 11.9 µM (active); in experiment [24] it was 11.9 µM (active); in experiment [28] it was 29.8 µM (active); in [34], 28.2 µM (active).

Consider `C[C@H](N)CN1CCc2ccc(Br)cc21`, for which the Potency result in [31], in [36], in experiment [33], in experiment [37] and in [38] was “inactive” throughout.

For `CC(C)(C)c1cc(C=C(C#N)C#N)cc(C(C)(C)C)c1O`, the Potency is 0.276 µM (active) in experiment [36] and 0.181 µM (active) in experiment [33]. Besides, the Potency entry in experiment [32] and in experiment [38] was “inactive” each time.
